Screening data from PubChem.
Most compounds without a hit are left out; they make up all but 3.4% or so of the library.
ssDAF12 agonist = S. stercoralis DAF-12 nuclear receptor activators, primary screen, cell-based, luminescence, HEK293, GRIP1 co-expression, lit1-tk-luc | HEK293 ssDAF-12/GRIP1 lit1-tk-luc reporter; % of 3 µM dafachronic acid response | activation, % at 6.8 µM | 370,000 compounds, 1% hits;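 active means activation above the mean over all tested compounds plus 3 SD, cut at about 0.9% in these data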
APP 5'UTR act = activators of APP 5'UTR luciferase reporter, primary screen, SH-SY5Y cells; SH-SY5Y APP 5'UTR luciferase reporter, luminescence; zero percent = DMSO vehicle wells; activation, % at 2 µM; 190,000 compounds, 1% hits; AID 1276, 2008;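 active means activation above a set limit, based on mean plus 3 SD of controls, cut at about 140% in these data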
hcDAF-12 act = H. contortus DAF-12 nuclear receptor activators, primary screen, cell-based, luminescence, HEK293, lit1-tk-luc reporter; HEK293 hcDAF-12 lit1-tk-luc reporter; 0% DMSO, 100% Δ7-dafachronic acid; activation, % at 6.8 µM; 370,000 compounds, 1.4% hits;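 active means activation above the mean of all tested compounds plus 3 SD, cut at about 5.5% in these data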
NF-kB neuron act = activators of NF-kB expression in neurons, primary screen, cell-based, HTS. human neuronal cells, NF-kB reporter expression; stronger effect = higher value. fold change at 12.5 µM. 190,000 compounds, 1.6% hits. AID 1239, 2008; in the data active means fold change above about 3.3
hgDAF-12 ag = H. glycines DAF-12 receptor agonists, primary screen, cell-based, luminescence, HEK293, GAL4 fusion, UAS-luciferase; AID 687014, 2013; Nuclear hormone receptor DAF-12 (Heterodera glycines), GAL4 fusion; activation, % at 6.8 µM; 370,000 compounds, 1.8% hits; HEK293 GAL4-hgDAF12 UAS-luciferase reporter, agonist luminescence; normalized to butyrate control;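 active means activation above a cutoff set at the mean of all screened compounds plus 3 SD, cut at about 10% in these data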
hgDAF12 conf = H. glycines DAF-12 receptor agonists, confirmation, cell-based, luminescence, HEK293, GAL4-LBD fusion. AID 743050, 2013. activation, % at 6.8 µM. shares compounds with hgDAF-12 ag. 3,300 compounds, 80% hits. HEK293 GAL4-hgDAF12 luciferase reporter, agonist mode; percent of butyrate response;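 active means mean activation over triplicate wells above the hit cutoff derived from the earlier primary screen, cut at about 11% in these data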
LXRb DAF12 ctr = LXR agonists, Gal4 luciferase reporter, confirmation, counter-screen for hgDAF-12 agonist project, cell-based, luminescence, HEK293, H. glycines campaign. shares compounds with hgDAF-12 ag. 24 h. activation, % at 6.8 µM. 3,300 tested, under 10 active. AID 743051, 2013;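 active means mean activation of the triplicate above a set limit carried over from the primary screen, none filed active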
Target sequence (P55055 whole entry, looked up, the tested form may be a part): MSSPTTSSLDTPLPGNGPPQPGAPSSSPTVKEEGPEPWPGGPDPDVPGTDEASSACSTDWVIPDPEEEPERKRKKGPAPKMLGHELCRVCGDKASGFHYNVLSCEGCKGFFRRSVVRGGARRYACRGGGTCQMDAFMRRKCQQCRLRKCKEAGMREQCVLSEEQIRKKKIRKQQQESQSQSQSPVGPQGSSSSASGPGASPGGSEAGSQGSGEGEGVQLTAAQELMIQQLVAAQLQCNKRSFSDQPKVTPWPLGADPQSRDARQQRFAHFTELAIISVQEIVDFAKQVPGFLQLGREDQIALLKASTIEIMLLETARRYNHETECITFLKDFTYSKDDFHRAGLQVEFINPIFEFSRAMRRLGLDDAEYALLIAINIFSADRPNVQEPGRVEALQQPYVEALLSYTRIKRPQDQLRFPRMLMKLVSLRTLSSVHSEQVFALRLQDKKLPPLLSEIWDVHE
Large screens that a line does not name were inactive (follow-up assays come after a bar, where shown).

O=C(O)CCNc1ccc(NCCC(=O)O)c2c1C(=O)c1ccccc1C2=O	none (no result: APP 5'UTR act, NF-kB neuron act)
O=C(CNC(=O)c1ccc(Cl)cc1)OCC(=O)c1ccccc1	none (no result: APP 5'UTR act, NF-kB neuron act)
O=C(NCc1ccc(C(F)(F)F)cc1)O[C@H]1CC[C@@]23CCCN2C(=O)CCC[C@H]3C1	none (no result: APP 5'UTR act, NF-kB neuron act)
COc1cc(/C=C(\C#N)c2ccccn2)ccc1OCc1ccccc1	none
O=C(NC1CC1)c1ccc(-c2cnc3cccnn23)cc1	hgDAF-12 ag 14 (no result: APP 5'UTR act, NF-kB neuron act) | hgDAF12 conf inactive | LXRb DAF12 ctr inactive
CCn1ccc(C(=O)Nc2ccccc2Cl)n1	APP 5'UTR act 162, NF-kB neuron act 4.1, hgDAF-12 ag 14 | hgDAF12 conf 15 | LXRb DAF12 ctr inactive
CCN1CCCCC(NC(=O)c2ccc(F)c(F)c2)C1=O (configuration not stated)	none (no result: APP 5'UTR act, NF-kB neuron act)
O=C(NN1C(=O)c2ccccc2NC1c1ccco1)c1ccc([N+](=O)[O-])cc1 (configuration not stated)	hgDAF-12 ag 17.9 | hgDAF12 conf inactive | LXRb DAF12 ctr inactive
O=C(/C=C/c1ccc(Cl)c(Cl)c1)NC1=NCCS1	hgDAF-12 ag 13.4 | hgDAF12 conf 10.5 | LXRb DAF12 ctr inactive
Cc1nn2cc(-c3ccc(Cl)cc3)nc2s1	APP 5'UTR act 158.0, NF-kB neuron act 7.97, hgDAF-12 ag 13.9 | hgDAF12 conf 15.6 | LXRb DAF12 ctr inactive
Cc1cc(C)cc(N(CC(=O)NC2CCC(C)CC2)S(=O)(=O)c2ccc(C)c(C)c2)c1 (configuration not stated)	none (no result: APP 5'UTR act, NF-kB neuron act)
CC(=O)NCc1ccc(-c2nc3ccccc3s2)cc1	APP 5'UTR act 151.4, hgDAF-12 ag 15.5 | hgDAF12 conf 15.1 | LXRb DAF12 ctr inactive
N/C(=N\OC(=O)c1ccc(Br)o1)c1cccnc1	hgDAF-12 ag 14 | hgDAF12 conf inactive | LXRb DAF12 ctr inactive
O=C(NCc1ccccc1)c1cccc(COc2ccc3c(c2)CCC3)c1	hgDAF-12 ag 21.2 | hgDAF12 conf 17.4 | LXRb DAF12 ctr inactive
COc1ccc(-c2nnc(SCc3cccc(F)c3)n2-c2ccccc2)cc1	none (no result: APP 5'UTR act, NF-kB neuron act)
O=C(c1ccccc1)c1coc(-c2ccccc2)c1	hgDAF-12 ag 14 (no result: APP 5'UTR act, NF-kB neuron act) | hgDAF12 conf 21 | LXRb DAF12 ctr inactive
CCCCOCCCNC(=O)C[C@H]1C[C@@]2(C(=O)OC)C(=C[C@H](COCc3ccccc3)O[C@@H]2C)N(CCc2ccc(OC)c(OC)c2)C1=O	none (no result: APP 5'UTR act, NF-kB neuron act)
COc1ccc(-c2noc(-c3ccc(Br)o3)n2)cc1	none (no result: APP 5'UTR act, NF-kB neuron act)
Cc1noc(C)c1-c1ccc(C(=O)Nc2ccccc2)c2occc12	ssDAF12 agonist 1.0, hgDAF-12 ag 18 (no result: APP 5'UTR act, NF-kB neuron act) | hgDAF12 conf 13 | LXRb DAF12 ctr inactive
C/C(CC(=O)NCc1ccc(Cl)cc1)=N\NC(=O)c1ccccc1F	ssDAF12 agonist 1.5, hgDAF-12 ag 14.1 | hgDAF12 conf inactive | LXRb DAF12 ctr inactive
Oc1oc(-c2ccccc2)nc1/C=N/c1ccccn1	hgDAF-12 ag 16 | hgDAF12 conf inactive | LXRb DAF12 ctr inactive
O=C1c2ccccc2-c2nnc(-c3ccc(F)cc3)cc21	ssDAF12 agonist 1.4, APP 5'UTR act 144, hcDAF-12 act 6.0, NF-kB neuron act 4.5, hgDAF-12 ag 15 | hgDAF12 conf 11 | LXRb DAF12 ctr inactive
Cc1ccn2cc(C(=O)Nc3ccccc3N3CCOCC3)nc2c1	none
CC(C)C[C@H](NC(=O)OCC1c2ccccc2-c2ccccc21)C(=O)O	hgDAF-12 ag 16 (no result: APP 5'UTR act, NF-kB neuron act) | hgDAF12 conf 12 | LXRb DAF12 ctr inactive
C/C(=N\NC(=O)c1ccccc1F)c1cccc(NC(=O)c2ccc(C)cc2)c1	hgDAF-12 ag 13 (no result: APP 5'UTR act, NF-kB neuron act) | hgDAF12 conf inactive | LXRb DAF12 ctr inactive
COCCN=c1scc(-c2ccco2)n1/N=C/c1ccc(O)c(O)c1O	none
CN=c1scc(-c2ccccc2F)n1/N=C(\C)c1cccnc1	APP 5'UTR act 186, NF-kB neuron act 6, hgDAF-12 ag 15 | hgDAF12 conf 12 | LXRb DAF12 ctr inactive
CCCC(CCC)=NNC(=O)c1ccccc1F	hgDAF-12 ag 16.4 | hgDAF12 conf inactive | LXRb DAF12 ctr inactive
Nc1ccc(C(=O)N/N=C/c2c[nH]c3ccccc23)cc1	none (no result: APP 5'UTR act, NF-kB neuron act)
CNC(=O)CN(c1cc(C)ccc1C)S(C)(=O)=O	none
COc1ccc(S[C@]2(C(=O)N(C)C)CC(=O)N(c3ccsc3)[C@@H]2c2ccc(OC)cc2)cc1	none (no result: APP 5'UTR act, NF-kB neuron act)
O=[N+]([O-])c1ccc(O)c(/C=N/Nc2ccccc2Cl)c1	hgDAF-12 ag 15.6 | hgDAF12 conf inactive | LXRb DAF12 ctr inactive
O=C(Nc1ccc(C(O)(C(F)(F)F)C(F)(F)F)cc1)c1ccc(F)cc1Cl	none (no result: APP 5'UTR act, NF-kB neuron act)
O=C(C=C1SCCS1)/C=C/c1ccco1	APP 5'UTR act 157.9, NF-kB neuron act 5.92, hgDAF-12 ag 14.8 | hgDAF12 conf 14.3 | LXRb DAF12 ctr inactive
CC(COc1ccc([N+](=O)[O-])cc1Cl)CN1CCC(C(O)(c2ccccc2)c2ccccc2)CC1 (configuration not stated)	none (no result: APP 5'UTR act, NF-kB neuron act)
Cc1nn(-c2ccccc2)c2sc(C(=O)N3CCC4(CC3)OCCO4)cc12	none (no result: APP 5'UTR act, NF-kB neuron act)
Nc1ccc(Oc2ccc3c(c2)OCO3)cc1	none
O=C(NN=C1CCCCCCC1)c1ccc2ccccc2n1	none
Cc1ccc(S(=O)(=O)/N=C2\C=C(NS(=O)(=O)c3ccccc3)C(=O)c3ccccc32)cc1	none (no result: APP 5'UTR act, NF-kB neuron act)
CN1CCN(c2ccc(-c3cc(NC=O)c4ncc(-c5ccc(F)cc5)n4c3)cc2)CC1	hgDAF-12 ag 17 (no result: APP 5'UTR act, NF-kB neuron act) | hgDAF12 conf inactive | LXRb DAF12 ctr inactive
Cc1cc2c(s1)c1cnn(Cc3cc(F)c(F)cc3F)c(=O)c1n2C	none (no result: APP 5'UTR act, NF-kB neuron act)
COc1ccc(-c2c(C)nc3c(-c4ccccn4)cnn3c2N)cc1	hgDAF-12 ag 14.3 (no result: APP 5'UTR act, NF-kB neuron act) | hgDAF12 conf 10.5 | LXRb DAF12 ctr inactive
Cc1cc(C(=O)NC2=NCCS2)cs1	hgDAF-12 ag 17 | hgDAF12 conf 15 | LXRb DAF12 ctr inactive
Cn1cc(C2N3CC4(C)CN2CC(C)(C3)C4=O)c2ccccc21 (configuration not stated)	hgDAF-12 ag 16 | hgDAF12 conf inactive | LXRb DAF12 ctr inactive
CC(=O)c1ccc(NC(=O)CSc2nc(N)c3cc4c(nc3n2)CCCC4)cc1	none
CCOC(=O)CC[C@@H]1CC[C@]2(CCCN(Cc3cccs3)C2)O1	none (no result: APP 5'UTR act, NF-kB neuron act)
